Assay results as given in PubChem BioAssay (Tox21).
Results filed as inconclusive are left out. Calls of active or inactive are those of the source. Unless noted, calls come from the whole dose curve.

How the values were obtained:
[1] = Nuclear factor erythroid 2-related factor 2/antioxidant responsive element (Nrf2/ARE) small molecule agonists: qHTS cell viability counter screen in human keratinocytes (AID 1919968; active = well fitted curve in the direction sought with a large enough effect in the repeat runs; an effect the other way counts as inactive or inconclusive; note: nearly all actives have a fitted effect of over 55% in size)
How it was run: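 Cytotoxicity was multiplexed with the Nrf2/ARE luciferase assay in the same wells. Stably transfected HaCaT keratinocytes were treated with test compounds for 23 h at 37 C. Cell viability was then measured by CellTiter-Fluor fluorescence.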

[2] = Nuclear factor erythroid 2-related factor 2/antioxidant responsive element (Nrf2/ARE) small molecule agonists: luciferase reporter gene qHTS assay in human keratinocytes (AID 1919969); note: nearly all actives have a fitted effect of over 35% in size
[3] = target: Gonadotropin-releasing hormone receptor (Homo sapiens) (UniProt P30968); test: Human gonadotropin-releasing hormone receptor (GnRHR) small molecule agonists, calcium flux assay in GnRHR-HEK293 cells (AID 1920063); note: nearly all actives have a fitted effect of over 35% in size
How it was run: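 Agonist activity was measured as intracellular calcium flux in HEK293 cells engineered to stably express human GnRHR. After dye loading for 1 hour at 37 C, compounds in DMSO were added and fluorescence was followed for 3 minutes.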

[4] = target: KiSS-1 receptor (Homo sapiens) (UniProt Q969F8); test: Human kisspeptin (KISS1R) small molecule agonists, calcium flux assay in KISS1R-HEK293 cells (AID 1920064; active = well fitted curve in the direction sought with a large enough effect in the repeat runs; an effect the other way counts as inactive or inconclusive)
How it was run: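 Agonist activity is monitored as intracellular calcium rise in engineered HEK293 cells carrying human KISS1R. Cells are dye-loaded for 1 h at 37 C before compound addition, and fluorescence is recorded for 3 min.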

[5] = G protein-coupled receptor (GPCR) small molecule agonists, calcium flux assay: HEK293 wild type cell line counter screen (AID 1920065)
How it was run: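 Seed cells, incubate 18 h (37 C, 5% CO2); add calcium dye, 1 h at 37 C; pin-transfer compounds, ATP control or DMSO; read fluorescence 480/540 nm each second for 3 min.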

[6] = p53 small molecule agonists, cell-based qHTS assay with human liver microsomes (AID 1963577);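 note: p53 response element beta-lactamase reporter cells with liver microsomes plus NADPH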
How it was run: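 Metabolically competent format: test substances, human liver microsomes and NADPH (both 0.5 mg/mL final) incubated with p53RE-bla cells 16 h at 37 C. Beta-lactamase reporter signal then quantified by fluorescence.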

[7] = p53 small molecule agonists, cell-based qHTS assay with rat liver microsomes (AID 1963578)
How it was run: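 Each plate received p53RE-bla cells, then compound, then rat liver microsomes and NADPH (both 0.5 mg/mL final). Plates were held 16 h at 37 C, and beta-lactamase activity was detected with LiveBLAzer over 2 h.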

[8] = p53 small molecule agonists, cell-based qHTS assay with human liver microsomes: qHTS cell viability counter screen (AID 1963579); note: nearly all actives have a fitted effect of over 45% in size
How it was run: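 Tox21 library compounds, delivered from DMSO stocks, were tested on p53RE-bla cells together with 0.5 mg/mL human liver microsomes and 0.5 mg/mL NADPH (final) over 16 h at 37 C; CellTiter-Glo luminescence served as the cytotoxicity measure.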

[9] = p53 small molecule agonists, cell-based qHTS assay: qHTS cell viability counter screen (AID 1963581); note: nearly all actives have a fitted effect of over 45% in size
How it was run: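 Viability was counter-screened in parallel with the p53 agonist reporter by measuring intracellular ATP luminescence in the same HCT-116 p53RE-bla wells after 16 h compound treatment at 37 C.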

[10] = target: 5-hydroxytryptamine receptor 2A (Homo sapiens) (UniProt P28223); test: 5-hydroxytryptamine receptor 2A (HTR2A) small molecule antagonists, cell-based qHTS assay (AID 1963586); note: nearly all actives have a fitted effect of over 45% in size
How it was run: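 CHO cells stably expressing human HTR2A were plated for 18 h at 37 C, then loaded with calcium dye for 1 h. Compounds were preincubated 5 min at room temperature before DOI (4 nM solution) was added. Kinetic fluorescence was read for 3 min.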

[11] = target: 5-hydroxytryptamine receptor 2A (Homo sapiens) (UniProt P28223); test: 5-hydroxytryptamine receptor 2A (HTR2A) small molecule agonists, cell-based qHTS assay (AID 1963587); note: nearly all actives have a fitted effect of over 30% in size
How it was run: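 CHO cells stably expressing human HTR2A, plated 18 h, loaded with calcium dye 1 h at 37 C. Agonist mode: compounds added and intracellular calcium fluorescence recorded kinetically for 2 min at 1 sec intervals.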

[12] = target: Muscarinic acetylcholine receptor M1 (Homo sapiens) (UniProt P11229); test: Cholinergic receptor muscarinic 1 (CHRM1) small molecule antagonists, cell-based qHTS assay (AID 1963588); note: nearly all actives have a fitted effect of over 40% in size
How it was run: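 Compounds were tested at 15 concentrations in three independent runs. Dye-loaded CHRM1-CHO cells were exposed 5 min at room temperature before stimulation by acetylcholine added at 50nM. Intracellular calcium was read kinetically on FDSS for 3 min.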

[13] = target: Muscarinic acetylcholine receptor M1 (Homo sapiens) (UniProt P11229); test: Cholinergic receptor muscarinic 1 (CHRM1) small molecule agonists, cell-based qHTS assay (AID 1963589); note: nearly all actives have a fitted effect of over 35% in size
How it was run: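 Cells were plated and incubated 18 h at 37 C/5% CO2, loaded with calcium dye for 1 h at 37 C, then treated with compounds in DMSO. Fluorescence was recorded kinetically at 1 sec intervals.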

[14] = target: D(2) dopamine receptor (Homo sapiens) (UniProt P14416); test: Dopamine D2 receptor (DRD2) small molecule agonists, cell-based qHTS assay (AID 1963594); note: nearly all actives have a fitted effect of over 35% in size
How it was run: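 HEK293 cells stably expressing human DRD2, pre-treated with PDE inhibitor Ro20-1724 (0.1 mM final) and compound 10 min at room temperature, then stimulated with NKH477 (200nM […]) for 30 min. cAMP read by HTRF (665/620 nm).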

[15] = target: D(2) dopamine receptor (Homo sapiens) (UniProt P14416); test: Dopamine D2 receptor (DRD2) small molecule antagonists, cell-based qHTS assay (AID 1963595; active = well fitted inhibition curve with a large enough effect in the signal ratio in the repeat runs, with a control signal flat; the % refers to the signal ratio)
How it was run: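 HEK293 cells stably expressing DRD2 were preincubated with 0.1 mM Ro20-1724, then with compound for 10 min at room temperature. Cells were stimulated with 200 nM NKH477 plus 12 nM quinpirole for 30 min, and cAMP was read by HTRF.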

[16] = p53 small molecule agonists, cell-based qHTS assay (AID 1963582; active = well fitted activation curve with a large enough effect in the signal ratio in the repeat runs, not every such curve was filed as active; the % refers to the signal ratio)
How it was run: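 Cells carrying a p53-responsive bla reporter are treated with test compounds for 16 h at 37 C; beta-lactamase activity is then detected with LiveBLAzer B/G FRET substrate after 2 h at room temperature.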

[17] = cAMP Responsive Elements (CRE) small molecule agonists, cell-based qHTS assay (AID 1963590)
How it was run: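 Cells carrying a CRE-driven beta-lactamase reporter (HEK 293T) are seeded, incubated overnight (18 h), and treated with test compounds for 3 h at 37 C; reporter activity is then detected with a FRET substrate after 2 h at room temperature.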

[18] = cAMP Responsive Elements (CRE) small molecule antagonists, cell-based qHTS assay (AID 1963591; active = well fitted inhibition curve with a large enough effect in the signal ratio in the repeat runs, not every such curve was filed as active; the % refers to the signal ratio)
How it was run: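 Cells (CRE-bla HEK 293T, DMEM with 10% dialyzed FBS and 25 mM HEPES) are seeded and incubated 18 h. Compounds are added with NKH477 agonist at 0.25 uM final for 3 h, then FRET substrate for 2 h.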

[19] = target: Beta-2 adrenergic receptor (Homo sapiens) (UniProt P07550); test: Adrenergic beta2 receptor (ADRB2) small molecule antagonists, cell-based qHTS assay (AID 1963592); note: series mostly up to about 92 µM; nearly all actives have a fitted effect of over 50% in size
How it was run: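 Assay format: CHO-ADRB2 cells, 18-20hr seeding at 37C/5% CO2, then compound plus 1nM isoproterenol agonist mix for 0.5hr RT. Homogeneous time-resolved fluorescence cAMP detection after 1hr, expressed as 665/615 nm ratio.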

[20] = p53 small molecule agonists, cell-based qHTS assay with rat liver microsomes: qHTS cell viability counter screen (AID 1963580); note: nearly all actives have a fitted effect of over 45% in size
How it was run: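 Cytotoxicity counter screen: intracellular ATP measured by CellTiter-Glo luminescence in the same wells as the beta-lactamase reporter read, on HCT-116 p53RE-bla cells exposed 16 h at 37 C to compounds with rat liver microsomes and NADPH, each 0.5 mg/mL final.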

Measured: Potency

Chain of Muscarinic acetylcholine receptor M1 (Homo sapiens) (P11229 whole entry, looked up): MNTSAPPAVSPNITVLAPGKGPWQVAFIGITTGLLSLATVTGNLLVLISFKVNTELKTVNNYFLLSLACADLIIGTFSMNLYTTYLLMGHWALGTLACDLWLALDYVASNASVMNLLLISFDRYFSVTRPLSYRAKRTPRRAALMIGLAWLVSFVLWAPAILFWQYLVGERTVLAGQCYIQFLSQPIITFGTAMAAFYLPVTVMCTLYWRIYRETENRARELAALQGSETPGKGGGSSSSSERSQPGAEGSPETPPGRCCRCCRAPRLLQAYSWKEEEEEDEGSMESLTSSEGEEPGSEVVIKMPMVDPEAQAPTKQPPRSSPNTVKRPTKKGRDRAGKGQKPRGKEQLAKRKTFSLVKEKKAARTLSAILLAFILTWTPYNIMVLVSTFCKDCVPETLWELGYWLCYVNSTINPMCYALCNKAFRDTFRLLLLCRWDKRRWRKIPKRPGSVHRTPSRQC
Chain of Beta-2 adrenergic receptor (Homo sapiens) (P07550 whole entry, looked up): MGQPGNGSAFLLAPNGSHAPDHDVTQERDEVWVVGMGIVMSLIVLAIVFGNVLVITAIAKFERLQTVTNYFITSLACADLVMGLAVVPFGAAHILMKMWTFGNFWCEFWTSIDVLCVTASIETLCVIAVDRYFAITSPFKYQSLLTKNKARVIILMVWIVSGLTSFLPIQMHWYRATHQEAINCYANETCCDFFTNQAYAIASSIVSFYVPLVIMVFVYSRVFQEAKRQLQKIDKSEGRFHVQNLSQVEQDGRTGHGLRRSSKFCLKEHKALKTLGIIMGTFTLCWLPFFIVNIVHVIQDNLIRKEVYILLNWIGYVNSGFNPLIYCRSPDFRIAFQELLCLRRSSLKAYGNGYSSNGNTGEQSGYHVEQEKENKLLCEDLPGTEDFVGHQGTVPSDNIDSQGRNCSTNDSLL
Chain of D(2) dopamine receptor (Homo sapiens) (P14416 whole entry, looked up): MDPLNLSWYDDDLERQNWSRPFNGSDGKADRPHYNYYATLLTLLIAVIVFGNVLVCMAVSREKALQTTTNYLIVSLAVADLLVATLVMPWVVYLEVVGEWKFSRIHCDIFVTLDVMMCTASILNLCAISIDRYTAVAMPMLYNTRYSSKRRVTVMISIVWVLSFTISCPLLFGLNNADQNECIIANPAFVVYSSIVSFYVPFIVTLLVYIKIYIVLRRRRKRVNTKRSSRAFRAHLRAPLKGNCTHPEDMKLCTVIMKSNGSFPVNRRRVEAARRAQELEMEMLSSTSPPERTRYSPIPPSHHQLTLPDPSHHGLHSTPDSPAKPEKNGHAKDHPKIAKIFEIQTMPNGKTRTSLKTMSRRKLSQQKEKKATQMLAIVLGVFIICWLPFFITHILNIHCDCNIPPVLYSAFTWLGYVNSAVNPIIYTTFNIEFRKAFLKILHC
Chain of KiSS-1 receptor (Homo sapiens) (Q969F8 whole entry, looked up): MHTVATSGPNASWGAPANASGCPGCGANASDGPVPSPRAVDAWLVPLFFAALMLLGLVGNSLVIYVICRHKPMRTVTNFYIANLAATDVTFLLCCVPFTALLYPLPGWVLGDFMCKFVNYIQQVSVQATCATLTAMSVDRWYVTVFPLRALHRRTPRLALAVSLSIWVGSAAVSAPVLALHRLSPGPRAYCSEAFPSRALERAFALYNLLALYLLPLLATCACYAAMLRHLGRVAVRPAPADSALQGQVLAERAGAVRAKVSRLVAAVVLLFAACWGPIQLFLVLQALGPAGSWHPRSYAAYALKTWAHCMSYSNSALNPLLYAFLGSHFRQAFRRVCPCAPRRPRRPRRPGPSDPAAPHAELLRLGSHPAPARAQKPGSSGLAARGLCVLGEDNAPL
Chain of Gonadotropin-releasing hormone receptor (Homo sapiens) (P30968 whole entry, looked up): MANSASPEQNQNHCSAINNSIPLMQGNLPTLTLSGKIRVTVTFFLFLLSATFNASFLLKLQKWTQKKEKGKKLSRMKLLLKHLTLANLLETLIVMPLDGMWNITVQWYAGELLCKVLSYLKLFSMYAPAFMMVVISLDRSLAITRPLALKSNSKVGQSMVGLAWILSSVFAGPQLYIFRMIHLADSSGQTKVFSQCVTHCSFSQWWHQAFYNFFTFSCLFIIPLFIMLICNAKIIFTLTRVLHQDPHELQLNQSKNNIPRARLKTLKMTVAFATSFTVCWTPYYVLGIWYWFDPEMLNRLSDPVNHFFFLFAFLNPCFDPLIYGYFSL
Chain of 5-hydroxytryptamine receptor 2A (Homo sapiens) (P28223 whole entry, looked up): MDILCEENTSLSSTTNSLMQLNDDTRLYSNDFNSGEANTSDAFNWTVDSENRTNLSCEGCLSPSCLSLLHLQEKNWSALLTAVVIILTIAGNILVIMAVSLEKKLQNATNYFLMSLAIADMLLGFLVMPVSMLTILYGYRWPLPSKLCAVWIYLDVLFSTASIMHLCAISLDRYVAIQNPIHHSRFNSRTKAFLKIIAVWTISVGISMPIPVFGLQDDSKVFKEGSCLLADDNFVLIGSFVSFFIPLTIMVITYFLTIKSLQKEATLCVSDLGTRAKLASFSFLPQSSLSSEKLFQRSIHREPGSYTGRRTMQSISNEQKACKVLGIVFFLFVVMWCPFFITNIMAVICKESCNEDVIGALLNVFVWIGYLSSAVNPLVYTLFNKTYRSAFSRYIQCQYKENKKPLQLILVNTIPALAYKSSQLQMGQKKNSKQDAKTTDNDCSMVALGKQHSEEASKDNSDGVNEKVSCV

Cc1cc(Cl)ccc1OCCCC(=O)O
not listed: [16] | [17] | [18] | [19] | [20]
inactive: all other assays above

CC1(C)C(=O)NC(=O)NC1=O
not listed: [10] | [19] | [20]
inactive: all other assays above

CC(C)Nc1nc(Cl)nc(NC(C)C)n1
not listed: [9] | [20]
inactive: all other assays above

CC1CCC(=O)O1 (centres undefined)
not listed: [20]
inactive: all other assays above

CCCCCBr
not listed: [16] | [20]
inactive: all other assays above

COC[C@H](C)N(C(=O)CCl)c1c(C)csc1C
not listed: [8]
inactive: all other assays above

CSc1nc(NC(C)C)nc(NC(C)C)n1
not listed: [9] | [16]
inactive: all other assays above
